This excerpt belongs to a sample that is enriched for hits.
TTR transcr act: TTR transcription activators in neuroblastoma reporter cells, primary screen, cell-based, luminescence, SH-SY5Y, TTR promoter Gaussia luciferase | 100% = recombinant luciferase protein wells | activation, % at 16.7 µM | 92,000 tested, 1.3% active | AID 1117267, 2014;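 active = activation above the mean of all tested compounds plus 3 SD, cut at about 9.5% in these data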;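 also: cells exposed to compounds for one day before reading; 0% = median of all test compound wells on the plate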
TTR inh HuH7: TTR promoter reporter inhibitors in hepatoma cells, counter-screen for TTR transcription activator project, cell-based, luminescence, HuH7 hepatoma | 1,100 tested, 4% active | AID 1117279, 2014 | inhibition, % at 16.7 µM | HuH7 TTR promoter-Gaussia luciferase reporter | shares compounds with TTR transcr act;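 active = average inhibition above the solvent-only control wells' mean plus 3 SD, cut at about 15% in these data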;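 also: 0% = cells with DMSO only and 100% = cells with inhibitor control FD; inhibitors lower well luminescence so higher value means more inhibition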
TTR act confirm: TTR transcription activators, retest, confirmation, cell-based, luminescence, SH-SY5Y, triplicate; shares compounds with TTR transcr act; SHSY5Y TTR promoter Gaussia luciferase; 100% = purified Lucia enzyme wells, no cells; activation, % at 16.7 µM; 1,100 tested, under 10 active; AID 1117280, 2014;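 active = mean activation above a set limit taken from the earlier primary screen, cut at about 11% in these data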;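 also: 0% = DMSO-treated cells and 100% = recombinant Lucia luciferase without cells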
Numbers without * were called inactive.

SMILES	TTR transcr act	others
CCCCn1nc2cc(C(=O)N[C@H](C)C3CCCCC3)ccc2c1OCC	12*	TTR inh HuH7=-6;TTR act confirm=0
Cc1ccccc1CN[C@@H]1CC[C@@]23CCCN2C(=O)CCC[C@H]3C1	0
COc1ccc(C(=O)COC(=O)CNC(=O)c2ccc(OC)cc2)cc1	2
Cn1c(=O)c2c(ncn2CC(O)CNc2ccc(F)cc2)n(C)c1=O (centres undefined)	16*	TTR inh HuH7=-11;TTR act confirm=0
O=C1CCC[C@H]2C[C@H](NCc3cccc(I)c3)CC[C@]23CCCN13	3
COc1cc2c(cc1OC)C(c1cccnc1)CC(=O)N2 (centres undefined)	0
N#CCC(=O)N/N=C/c1cc(-c2ccccc2)n(-c2ccc(Cl)cc2)c1-c1ccccc1	-2
O=C(O)c1ccccc1Nc1ccc([N+](=O)[O-])cc1C(=O)O	1
COC(=O)[C@]12C[C@H](CC(=O)NCCc3ccccc3OC)C(=O)N(Cc3ccc(Cl)cc3Cl)C1=C[C@H](C1CCCC1)O[C@@H]2C	0
COCCNC(=O)C1c2cc(OC)c(OC)cc2C(=O)N(C)C1c1cccnc1 (centres undefined)	3
CCn1c(=O)c(C)nn2c3ccccc3nc12	-1
CN(C)c1ccc(C(=O)NC2CCCCN(Cc3ccc(Cl)cc3)C2=O)cc1 (centres undefined)	0
O=C(Nc1ccccc1N1CCOCC1)c1ccc2ccccc2c1	-1
Cc1nn(CC(=O)N(CC(C)C)C2CCS(=O)(=O)C2)c(C)c1[N+](=O)[O-] (centres undefined)	13*	TTR inh HuH7=-15;TTR act confirm=-1
COc1ccc(NC(=O)NN(C(=O)c2ccccc2)C(C)(C)C)cc1	0
Cc1csc(SCC(=O)O)n1	7
O=[N+]([O-])c1ccc(Cn2ccc3ccc(-c4ccc5ccn(Cc6ccccc6)c5c4)cc32)cc1	2
O=S(=O)(c1ccc(CN2CCOCCOCCN(Cc3ccc(S(=O)(=O)C(F)(F)F)cc3)CCOCC2)cc1)C(F)(F)F	-2
C[C@H]1C(=O)CC[C@@]23CCCN2C(=O)CCC[C@@H]13	1
COC(=O)Cn1cc(C(=O)OC)c2ccccc21	-1
Cc1cnc(C(=O)OCC(=O)c2ccc(C)s2)cn1	1
C#CCOCCOCCOCCNc1nc(N2CCOCC2)nc(N2CCN(C(=O)[C@H](CC(N)=O)n3cc([C@@H](N)C(C)C)nn3)CC2)n1	-1
CCN1CCN(c2nc(Nc3ccccc3)nc(N)c2[N+](=O)[O-])CC1	-1
Cc1cccc2cc(C(c3nnnn3Cc3ccc4c(c3)OCO4)N3CCCC3)c(=O)[nH]c12 (centres undefined)	11*	TTR inh HuH7=-13;TTR act confirm=1
CN(CC(=O)Nc1ccc(F)cc1)C(=O)CN1C(=O)NC(CCc2ccccc2)C1=O (centres undefined)	0
SMILES	TTR transcr act	others
COC(=O)[C@@H]1[C@H](O[Si](C)(C)C(C)(C)C)C2OC2C[C@H]1S(=O)(=O)c1ccccc1 (some centres undefined)	-1
Cc1cccc(NC(=O)C(C)Sc2nc3ccccc3c(=O)n2CCCN2CCOCC2)c1 (centres undefined)	21*	TTR inh HuH7=-11;TTR act confirm=1
Cc1cccc(C)c1OCC(=O)Nc1ccncc1	-1
O=Cc1ccc(OCc2ccc3c(c2)OCO3)cc1	9.8*	TTR inh HuH7=-16;TTR act confirm=0
CC(=O)c1cccc(Nc2nc(N3CCOCC3)nc(N3CCOCC3)n2)c1	0
S=C(Nc1ccccc1Br)OCCN1CCCC12CCC(c1ccccc1)CC2 (centres undefined)	-1
CCOC(=O)[C@@H](NC(=O)[C@@H]1CC=C[C@@H]2CCN(Cc3ccc(Cl)cc3)C(=O)[C@@H]21)C(C)C	1
Cn1c(SCC(=O)N2CCCCCC2)nnc1-c1ccco1	2
COc1ccc(N(C(C)C(=O)NN=C2CCCCCCC2)S(C)(=O)=O)cc1 (centres undefined)	15*	TTR inh HuH7=-9;TTR act confirm=-1
Cc1nc(SCC(=O)N(C)c2ccccc2)[nH]c(=O)c1C	0
CCCCCCCCN1C(=O)[C@@H](CC(=O)N2CCCCC2)C[C@@]2(C(=O)OC)C1=C[C@H](COCc1ccccc1)O[C@@H]2C	0
CCS(=O)(=O)Nc1ccc(-c2nnc(SCC(=O)OC)o2)cc1	10*	TTR inh HuH7=-7;TTR act confirm=0
